# Source: PubChem BioAssay AID485290 (National Center for Advancing Translational Sciences (NCATS), 2010)
# The whole screen tested about 350,000 compounds, of which about 990 (0.28%) were called active. About 2% were inconclusive and are not listed. Shown is part of a subset that was picked to be rich in actives. A number with no mark means an inactive call. The call rests on the fitted dose curve; in most records, active means well fitted inhibition curve with a large enough effect; inconclusive means small, poorly fitted or top-dose-only effect; inactive means no such curve, though single readings can be large or run the other way.
# Molecular target: Tyrosyl-DNA phosphodiesterase 1 (Homo sapiens) (UniProt Q9NUW8)
# Assay: qHTS Assay for Inhibitors of Tyrosyl-DNA Phosphodiesterase (TDP1); further: nearly all actives have a fitted effect of over 40% in size
# Conditions: recombinant TDP1, AlphaScreen DNA substrate cleavage; series mostly up to 130 µM; activity change, negative = inhibition: at the top concentration
# How it was run: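 AlphaScreen read-out: signal falls as enzyme removes the 3' tyrosine-FITC from a 5'-biotinylated DNA oligo (15 nM, 5 min, RT). Enzyme was E. coli-made recombinant Tdp1 at 1 nM, exposed to compound for 15 min beforehand; beads 10 ug/ml, 10 min.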
# On the % scale 0 is the no-effect control and ±100 the full control effect; potency means the concentration at half of the fitted maximal effect.
# Tyrosyl-DNA phosphodiesterase 1 (Homo sapiens), sequence (Q9NUW8 whole entry, looked up): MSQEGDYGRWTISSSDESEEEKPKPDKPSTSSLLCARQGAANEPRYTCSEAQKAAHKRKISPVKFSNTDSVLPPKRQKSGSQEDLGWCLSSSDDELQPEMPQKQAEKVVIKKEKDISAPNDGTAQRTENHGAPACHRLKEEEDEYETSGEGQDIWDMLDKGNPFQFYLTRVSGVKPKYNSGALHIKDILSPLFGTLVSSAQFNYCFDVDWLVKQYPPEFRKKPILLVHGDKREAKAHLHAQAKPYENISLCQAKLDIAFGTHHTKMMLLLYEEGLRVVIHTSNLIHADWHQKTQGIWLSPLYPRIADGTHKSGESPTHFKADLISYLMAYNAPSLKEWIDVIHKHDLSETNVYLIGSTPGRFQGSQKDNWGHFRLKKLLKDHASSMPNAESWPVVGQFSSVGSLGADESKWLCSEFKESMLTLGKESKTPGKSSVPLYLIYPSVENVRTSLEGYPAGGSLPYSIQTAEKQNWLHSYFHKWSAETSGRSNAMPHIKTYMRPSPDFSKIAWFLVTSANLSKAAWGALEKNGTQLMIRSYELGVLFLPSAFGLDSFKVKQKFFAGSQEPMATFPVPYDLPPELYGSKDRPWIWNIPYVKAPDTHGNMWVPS
SMILES,"activity change, negative = inhibition",Potency
O=C(CCCCCNC(=O)c1ccccc1)N/N=C/c1ccccc1,0%,
Cc1nn(-c2ccc(N3CCCCC3)nn2)c(C)c1CCC(=O)NCc1ccc(F)cc1,0.649%,
Cc1ccc(NC(=O)CCCn2c(=O)c3cccn3c3ccccc32)cc1Cl,5.2%,
CCOC(=O)c1ccc(NC(=O)c2c(NCc3cccc(OC)c3)sc3c2CCC3)cc1,7.58%,
O=C1CCc2cc(S(=O)(=O)Nc3cccc(Oc4ccccc4)c3)ccc2N1,2.51%,
CC1CC(C)CN(c2oc(-c3ccc(OCc4ccc(Cl)cc4)cc3)nc2C#N)C1 (stereo not drawn),5.48%,
O=C(CCC1CCCN(C(=O)Cc2ccc(F)cc2)C1)N1CCN(c2ccccn2)CC1 (stereo not drawn),0%,
CCCOc1ccc(NC(=O)CC2C(=O)N(c3ccccc3)C(=O)N2Cc2ccco2)cc1 (stereo not drawn),8.45%,
O=C(NCc1nnc(C(=O)Nc2ccc(C(F)(F)F)cc2Cl)o1)c1ccccc1,-0.245%,
O=C(OCC#CCSc1nnc(-c2ccco2)o1)c1ccc(F)cc1,-3.06%,
O=C(CCC1CCCN(C(=O)c2ccc(F)c(F)c2)C1)N1CCN(c2ccccn2)CC1 (stereo not drawn),2.69%,
O=C(CNC(=O)c1ccc(Cl)c(C(F)(F)F)c1)OC(C(=O)Nc1cc(C(F)(F)F)ccc1Cl)c1ccccc1 (stereo not drawn),-0.621%,
O=C1CSc2ccc(C(=O)NCc3ccccn3)cc2N1,0.216%,
O=S1(=O)N=C(Oc2cccc(Br)c2)c2ccccc21,1.26%,
COc1ccc(CCn2c3c(c(=O)[nH]c2=S)CN(C(C)C)CN3)cc1OC,1.97%,
O=C(Nc1ccc2nc(SCCOc3ccccc3Cl)sc2c1)c1ccco1,-0.521%,
Cc1cc(/C=C2\SC(=Nc3ccc(N4CCOCC4)cc3)N(C)C2=O)c(C)n1-c1cccnc1,5.26%,
CC(C)c1ccc(NC(=O)C2CCN(c3nc(-c4ccc(C(C)C)cc4)no3)CC2)cc1,8.11%,
O=C(Cc1ccc([N+](=O)[O-])cc1)N/N=C/c1ccco1,0%,
Cc1cc(C)c2nc(-c3ccco3)cc(C(=O)O)c2c1,,3.55 µM (active)
CCN(CC)c1nc(C#N)nc(OC)n1,-0.0347%,
O=C(COC(=O)C12CC3CC(CC(C3)C1)C2)NCc1ccco1,,inactive

SMILES,"activity change, negative = inhibition",Potency
Cc1ccc(C2C=C(c3ccc(Cl)cc3)Nc3nc(NC(=O)CCC(=O)O)nn32)cc1 (stereo not drawn),6.98%,
Cc1ccnc2nc(C(=O)OCC(=O)N(CC(C)C)CC(C)C)nn12,0.595%,
Cn1c(COc2ccccc2C(C)(C)C)nc2ccccc21,0%,
Cc1cccc(N2CCN(c3ccc(C(=O)O)cc3NC(=O)c3ccccc3F)CC2C)c1 (stereo not drawn),-2.63%,
O=c1nc(N/N=C/c2ccco2)cn[nH]1,,31.6 µM (active)
C=Cc1ccc(C(=O)N2CCCC(CCC(=O)N3CCN(c4ccccn4)CC3)C2)cc1 (stereo not drawn),,1.26 µM (active)
CCOC(=O)c1scc(-c2ccccc2)c1S(=O)(=O)Nc1ccccc1F,1.95%,
CSc1nnc(SCc2nc3sc(C(=O)O)c(C)c3c(=O)[nH]2)s1,,22.4 µM (active)
CC(O)c1nc2ccccc2n1Cc1ccc([N+](=O)[O-])cc1 (stereo not drawn),0%,
CCCCCC(=O)Nc1ccc(S(=O)(=O)Nc2ccc(Cl)nn2)cc1,3.43%,
CC1CCCN(C(=O)c2cc(-c3ccco3)nc3ccccc23)C1 (stereo not drawn),-2.87% [at 56.1 µM],
CC(=O)NC(c1cccs1)c1cc(Cl)c2cccnc2c1O (stereo not drawn),0.553%,
CCSc1nnc(NC(=O)c2cc(=O)c3cc(C)c(C)cc3o2)s1,3.68%,
NC(=O)CSc1nnc(NC(=O)c2ccc(Br)o2)s1,,56.2 µM (active)
C=CCn1c(CSc2nc3ccccc3s2)nnc1SCC(=O)NCc1ccco1,,50.1 µM (active)
CCOC(=O)C1=C(C)c2ccccc2OC1C(=O)OCC (stereo not drawn),,inactive
O=C1CC(c2ccccc2)CC2=C1C(c1ccco1)n1nc(C(F)(F)F)nc1N2 (stereo not drawn),2.22%,
COc1ccc(-c2c3c(=O)n(C)c(=O)n(C)c3c3c(C)nc4ccccc4n23)cc1,2.12%,
CC(=O)Nc1cccc(NC(=O)CSc2nccn2Cc2ccc3c(c2)OCO3)c1,11%,
CCc1ccc(CNC(=O)CCc2nc(-c3cccs3)no2)cc1,1.31%,
CCOC(=O)c1sc2nc(CSc3ccccc3)[nH]c(=O)c2c1C,3.49%,
